# Measurements published in PubChem BioAssay AID2501 (Southern Research Specialized Biocontainment Screening …, 2010).
# Screen size: about 2,200 compounds; about 1,200 (55%) were called active. So high a share suggests a set chosen from earlier hits. The list shows a part of the results. Values without a mark were called inactive. No cut-off is given here; in the data, nearly all actives have IC50 up to about 92 µM.
# Assay: counter assay for TAg ATPase ADP read-out – biochemical, ADP-Hunter, fluorescence, counter-screen (AID 2501);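 note: purified T antigen ATPase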;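 for inhibition: 0% = enzyme with vehicle and 100% = reference inhibitor wells; higher means more inhibition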
# Conditions: series mostly up to 100 µM; inhibition: at the top concentration
SMILES,inhibition,IC50
CN(C)c1ccc(NC(=O)CC2NCCNC2=O)cc1 (configuration not stated),–,4.71 µM (active)
COc1cc(-c2cc(=O)c3c(O)c(OC)c(OC)c(O)c3o2)ccc1O,-0.18%,–
COc1ccc(-c2nc(O)c3cnccn23)cc1,–,6.67 µM (active)
C=CCn1c(CNc2ccccc2)nnc1SCC(=O)N/N=C/c1ccc(O)cc1O,–,4.22 µM (active)
Cc1cc(SCC(=O)c2ccccc2)nc(C)n1,16.8%,–
C/C(=N\NC(=O)c1csc(C)c1C)c1ccc(C)s1,-12.3%,–
CCN(CC)c1ccc(NC(=O)c2cccc(F)c2)c(C)c1,–,9.01 µM (active)
CCCCn1nnnc1SCC(=O)Nc1ccc(N(C)C)cc1,–,3.37 µM (active)
CCOc1cc(/C=C2\C(=N)N3N=C(S(=O)(=O)CC)SC3=NC2=O)ccc1OC(=O)c1ccco1,8.45% [at 6.25 µM],–
Cc1cc(S(=O)(=O)Nc2c(C)nc3nc[nH]n3c2=O)ccc1F,-32.6%,–
Cc1nnc(SCC(=O)Nc2ccc(N(C)C)cc2)n(N)c1=O,–,5.56 µM (active)
CC(C)NC(=O)C1CCN(C2CCN(Cc3ccc4cccc(F)c4n3)CC2)CC1,-6.96%,–
COc1cccc(CN2CCNC(=O)C2CC(=O)NCc2cn3ccccc3n2)c1OC (configuration not stated),-27.3%,–
Nc1ccc2nc(CCCCCCCCc3nc4ccc(N)cc4[nH]3)[nH]c2c1,–,6.38 µM (active)
CCC[n+]1c2ccccc2cc2ccccc21,-11.8%,–
COc1cccc(C(c2nnnn2Cc2ccco2)N2CCN(Cc3ccccc3)CC2)c1OC (configuration not stated),-23.6%,–
COc1cc(CNc2ccc3c(c2)CCC3)cc(OC)c1O,–,11.4 µM (active)
O=C(O)CCC1c2cc3c4cc2OC2Oc5cc6c(cc51)C(CCC(=O)O)c1cc5c7cc1OC(O6)c1cc6cc(c1)Oc1cc(cc(C(=O)O)c1)Oc1cc8cc(c1)C(Oc1cc(c(cc1C5CCC(=O)O)C3CCC(=O)O)OC(O4)c1cc(cc(c1)Oc1cc(cc(C(=O)O)c1)O8)Oc1cc(cc(C(=O)O)c1)Oc1cc(cc2c1)Oc1cc(cc(C(=O)O)c1)O6)O7 (configuration not stated),-0.04%,–
O=C(CN1C(=O)/C(=C/c2ccco2)SC1=S)Nc1ccc(O)c(C(=O)O)c1,-2%,–
CC(C)N=C(NC#N)SCc1ccc(Br)cc1,-13.4%,–
O=C(O)/C=C/C(=O)Nc1ccc(Cl)cc1C(=O)c1ccccc1,14.6%,–
Cc1ccc2c(c1)C1C=CCC1C(C(=O)O)N2 (configuration not stated),-35.9%,–
O=C(CN1CCN(c2ccc(O)cc2)CC1)Nc1cc(S(=O)(=O)N2CCOCC2)ccc1Cl,–,6.43 µM (active)
Oc1ccc(/C=N/N2CCN(c3ccccn3)CC2)cc1,–,10.4 µM (active)
COc1ccc(N2C(=NC(C)=O)SC3CS(=O)(=O)CC32)cc1OC (configuration not stated),-4.91%,–
O=c1cc(CN2CCN(Cc3ccc(F)cc3)C(CCO)C2)[nH]c2ccccc12 (configuration not stated),5.78%,–

SMILES,inhibition,IC50
CCOc1cc(/C=N\NC(=O)CC(=O)NCCc2ccccc2)ccc1O,–,4.71 µM (active)
Cc1ccnc(-n2sc3ccccc3c2=O)n1,–,9.06 µM (active)
O=C(NCc1cccs1)Nc1cc(Cl)ccc1Cl,–,91.1 µM (active)
Cc1ccc(C(=O)N(Cc2ccc3c(c2)OCO3)Cc2nc3ccccc3c(=O)[nH]2)cc1,9.42%,–
COc1ccc(NS(=O)(=O)c2ccc3c(c2)[C@H]2C=CC[C@H]2[C@@H](c2ccc(C(=O)O)cc2)N3)cc1,-43.8%,–
CCOc1cc(/C=C2/NC(=O)N(CC(=O)OC)C2=O)ccc1O,–,5.19 µM (active)
CCN(CC)c1ccc(NC(=O)c2cnn(CC)c2)cc1,–,4.27 µM (active)
O=C(OCCCN1CCOCC1)c1ccc(O)c(O)c1,–,9.99 µM (active)
CCSc1nc2ccccc2n1CC(=O)OC,28.2%,–
CCOC(=O)c1ccc(CSc2nnc(-c3ccncc3)n2N)cc1,-41%,–
COc1ccc(CNC(=S)N/N=C/c2ccc(O)c(OC)c2)cc1,–,7.64 µM (active)
CC1=C(C#N)C(=O)NC(=O)/C1=C/c1ccc(-c2ccc(S(N)(=O)=O)cc2)o1,9.01%,–
O=c1[nH]c2ccc(NCc3ccc(F)cc3)cc2[nH]1,–,5.43 µM (active)
COc1ccc(NC(=O)c2sc(=S)[nH]c2N)cc1,–,8.22 µM (active)
COc1cccc(C(c2sc3nc(C)nn3c2O)N2CCN(c3ccccc3F)CC2)c1 (configuration not stated),-11.5%,–
CN=c1scc(-c2ccco2)n1/N=C/c1ccc(O)c(O)c1,–,8.2 µM (active)
CCOc1ccc(N2CSC3=C(C#N)C(c4ccco4)CC(=O)N3C2)cc1 (configuration not stated),–,10.4 µM (active)
O=C1NC(=O)/C(=C/c2ccc(O)cc2)S1,–,5.07 µM (active)
O=C(c1ccc(CNS(=O)(=O)c2ccccc2)cc1)N1CCN(Cc2ccccc2)CC1,19.2%,–
N=c1c2c(ncn1CCCO)Oc1ccc3ccccc3c1C2c1ccccc1 (configuration not stated),-10.2%,–
O=C(/C=C/c1ccc2ccccc2n1)N1CCN(S(=O)(=O)c2ccccc2F)CC1,12%,–
O=c1oc2cc(O)ccc2s1,–,11.8 µM (active)
CCCCN1C(=O)/C(=C(/C#N)C(N)=O)c2ccccc21,8.13%,–
COc1cc(/C=C2\CCc3c2nc2ccccc2c3C(=O)O)cc(OC)c1OC,13%,–
COc1ccc(C(=O)N/N=C/c2ccc(OC)c(CN3CCc4cc(OC)c(OC)cc4C3C)c2)cc1 (configuration not stated),7.43%,–
CCOC1=C/C(=C/c2c(N)n3nc(-c4ccccc4)sc3nc2=O)C=CC1=O,–,11.2 µM (active)

SMILES,inhibition,IC50
O=c1cc(-c2ccc(O)c(O)c2)oc2cc(O)c(C3OC(CO)C(O)C(O)C3O)c(O)c12 (configuration not stated),–,5.59 µM (active)
CC(C)OCCCNC1=C(Cl)C(=O)c2ccccc2C1=O,-6.77%,–
Cc1cc(C)cc(-n2nnc(C(=O)NCc3ccccc3)c2N)c1,-17.4%,–
CC(C)CN(Cc1c(O)ccc2c3c(c(=O)oc12)CCC3)CC(C)C,–,5.92 µM (active)
Cc1cc(NS(=O)(=O)c2ccc(NC(=O)Nc3ccc4c(c3)OCO4)cc2)no1,-12.7%,–
Oc1ccc(-c2cn3ccccc3n2)cc1,–,3.69 µM (active)
Cn1ccnc1SCC(=O)Nc1cccc(C(F)(F)F)c1,21%,–
CCCOCC1CC(CCc2nc(=S)[nH][nH]2)C(=O)O1 (configuration not stated),17%,–
Cc1ccc(NC(=O)CN2C(=O)N/C(=C/c3cc(C)n(-c4ccc(C(=O)O)cc4)c3C)C2=O)cc1,-3.73%,–
O=C(O)c1cc(Nc2cc(Cl)c3nonc3c2[N+](=O)[O-])ccc1O,-13.7%,–
Cc1ccccc1NC(=O)c1cc(N)ccc1N1CCCCC1,–,5.41 µM (active)
COc1cc(/C=N/NC(=O)c2ccncc2)ccc1O,–,3.56 µM (active)
N#Cc1c(N2CCCCC2)nc(N)c2c(N)nc(SCC(=O)O)cc12,-21.9%,–
CC(=O)Oc1ccc(C(=O)OCC(=O)c2c(N)n(C)c(=O)n(C)c2=O)cc1OC(C)=O,–,5.13 µM (active)
Oc1ccc(Nc2nc(Cl)nc(NCc3ccco3)n2)cc1,–,6.71 µM (active)
Nc1ccc(O)c(C(=O)O)c1,–,8.29 µM (active)
C=CS(=O)c1sc(Cl)c(N2CCOCC2)c1[N+](=O)[O-] (configuration not stated),-0.59%,–
Cc1cc(/C=N/Nc2ccc([N+](=O)[O-])cn2)c(C)n1-c1ccc(C(=O)O)cc1,-1.71%,–
COc1cc(C2NC(=S)NC(C)=C2C(=O)Nc2cc(C)cc(C)c2)ccc1O (configuration not stated),23.4% [at 50 µM],–
CCN(CC)C(=S)SSC(=S)N(CC)CC,-2.02%,–
CN(C)c1ccc(N2C(=O)CC(Nc3ccc(N4CCOCC4)cc3)C2=O)cc1 (configuration not stated),–,4 µM (active)
COc1cccc2sc(Nc3nnc(-c4cccs4)o3)nc12,3.33%,–
C=CCNc1nnc(SC2CC(=O)N(c3ccc(OC)cc3)C2=O)s1 (configuration not stated),–,11.2 µM (active)
CCC(C)(C)n1nnnc1C(c1ccc2ncccc2c1)N1CCN(c2ccc(O)cc2)CC1 (configuration not stated),–,5.17 µM (active)
Cc1nn(-c2ccccc2)c2[nH]c(=O)c(CNc3ccc(N4CCOCC4)cc3)cc12,–,3.77 µM (active)
CN(C)c1ccc(-c2nc3cnccn3c2Nc2ccc3c(c2)OCCO3)cc1,–,11.3 µM (active)

SMILES,inhibition,IC50
O=C1/C(=C/c2ccco2)SC(=S)N1CCC(=O)N1CCCCC1CCO (configuration not stated),4.5%,–
Nn1c(SCC(=O)NC(=O)Nc2ccc3c(c2)OCCO3)nnc1C1CC1,19.5%,–
Cc1ccc(NC(=O)NCCN2CCCCC2)cc1Cl,14.2%,–
CCOC(=O)NNc1ccc2nonc2c1[N+](=O)[O-],10.1%,–
O=C(Nc1cccc(NC(=O)c2ccco2)c1)c1ccc([N+](=O)[O-])cc1,1.05%,–
COC1=C(Nc2ccc(O)cc2)C(=O)c2ccccc2C1=O,–,5.25 µM (active)
O=C(c1ccc2ccccc2c1)N1CCN(c2ccc(O)cc2)CC1,–,4.79 µM (active)
O=C(Nn1cnnc1)C1Cc2ccccc2CN1S(=O)(=O)c1ccc(F)cc1 (configuration not stated),-21.5%,–
Nc1cc(C(=O)O)c(N)c2c1C(=O)c1ccccc1C2=O,–,14.7 µM (active)
Cc1ccccc1C(=O)Nc1nnc(CC(=O)N/N=C/c2cn(Cc3ccccc3)c3ccccc23)s1,-25.4%,–
Cc1c(NC(=O)COC(=O)COc2ccc(Nc3ccccc3)cc2)c(=O)n(-c2ccccc2)n1C,–,8.78 µM (active)
Cc1sc2nc(CSCC(=O)N(C)CC(=O)Nc3ccc(F)cc3)[nH]c(=O)c2c1C,-7.23%,–
Nc1ccc(-c2sc(N)nc2-c2ccccc2)cc1,–,8.36 µM (active)
Cc1ccc(NC(=O)CN2C(=O)N/C(=C/c3cccn3-c3ccc(C(=O)O)cc3)C2=O)cc1,2.27%,–
Cc1ccc(C2(CCNCc3ccco3)CCOC(C(C)C)C2)cc1 (configuration not stated),23.4%,–
O=C1ON=C(c2ccccc2)/C1=C/c1ccc(O)c(O)c1,–,7.26 µM (active)
Nc1ccc(OCCCc2c(N)nc(N)nc2N)cc1,–,6.58 µM (active)
C/C(CCc1ccccc1)=N\NC(=S)NCCc1ccccc1,16.8%,–
N#Cc1c(-c2ccccc2)nc(SCC(=O)N2c3ccccc3Sc3ccccc32)[nH]c1=O,-1.42%,–
CN(C)c1ccc(/C=C/c2cc[n+]([O-])cc2)cc1,–,5.15 µM (active)
C=CCOc1ccccc1CNc1ccc2[nH]c(=O)[nH]c2c1,–,5.14 µM (active)
O=C1CC(c2ccc(O)c(O)c2)Oc2cc(O)cc(O)c21 (configuration not stated),–,4.23 µM (active)
Nc1cnc(Nc2ccc(Br)cc2)nc1N,–,12.1 µM (active)
CCOC(=O)c1[nH]nc(-c2cc(CC)c(O)cc2O)c1-c1cscn1,–,7.84 µM (active)
